The text below walks through data of PubChem BioAssay.

Each structure is given as a SMILES string. Values without a mark were called inactive. The source made the active and inactive calls. Cut-off read from the data, not from the text of the source, unless noted: active = inhibition above about 36%; inactive = the rest.

Sequence of Nuclear receptor coactivator 2 (Homo sapiens) (Q15596 whole entry, looked up, the tested form may be a part): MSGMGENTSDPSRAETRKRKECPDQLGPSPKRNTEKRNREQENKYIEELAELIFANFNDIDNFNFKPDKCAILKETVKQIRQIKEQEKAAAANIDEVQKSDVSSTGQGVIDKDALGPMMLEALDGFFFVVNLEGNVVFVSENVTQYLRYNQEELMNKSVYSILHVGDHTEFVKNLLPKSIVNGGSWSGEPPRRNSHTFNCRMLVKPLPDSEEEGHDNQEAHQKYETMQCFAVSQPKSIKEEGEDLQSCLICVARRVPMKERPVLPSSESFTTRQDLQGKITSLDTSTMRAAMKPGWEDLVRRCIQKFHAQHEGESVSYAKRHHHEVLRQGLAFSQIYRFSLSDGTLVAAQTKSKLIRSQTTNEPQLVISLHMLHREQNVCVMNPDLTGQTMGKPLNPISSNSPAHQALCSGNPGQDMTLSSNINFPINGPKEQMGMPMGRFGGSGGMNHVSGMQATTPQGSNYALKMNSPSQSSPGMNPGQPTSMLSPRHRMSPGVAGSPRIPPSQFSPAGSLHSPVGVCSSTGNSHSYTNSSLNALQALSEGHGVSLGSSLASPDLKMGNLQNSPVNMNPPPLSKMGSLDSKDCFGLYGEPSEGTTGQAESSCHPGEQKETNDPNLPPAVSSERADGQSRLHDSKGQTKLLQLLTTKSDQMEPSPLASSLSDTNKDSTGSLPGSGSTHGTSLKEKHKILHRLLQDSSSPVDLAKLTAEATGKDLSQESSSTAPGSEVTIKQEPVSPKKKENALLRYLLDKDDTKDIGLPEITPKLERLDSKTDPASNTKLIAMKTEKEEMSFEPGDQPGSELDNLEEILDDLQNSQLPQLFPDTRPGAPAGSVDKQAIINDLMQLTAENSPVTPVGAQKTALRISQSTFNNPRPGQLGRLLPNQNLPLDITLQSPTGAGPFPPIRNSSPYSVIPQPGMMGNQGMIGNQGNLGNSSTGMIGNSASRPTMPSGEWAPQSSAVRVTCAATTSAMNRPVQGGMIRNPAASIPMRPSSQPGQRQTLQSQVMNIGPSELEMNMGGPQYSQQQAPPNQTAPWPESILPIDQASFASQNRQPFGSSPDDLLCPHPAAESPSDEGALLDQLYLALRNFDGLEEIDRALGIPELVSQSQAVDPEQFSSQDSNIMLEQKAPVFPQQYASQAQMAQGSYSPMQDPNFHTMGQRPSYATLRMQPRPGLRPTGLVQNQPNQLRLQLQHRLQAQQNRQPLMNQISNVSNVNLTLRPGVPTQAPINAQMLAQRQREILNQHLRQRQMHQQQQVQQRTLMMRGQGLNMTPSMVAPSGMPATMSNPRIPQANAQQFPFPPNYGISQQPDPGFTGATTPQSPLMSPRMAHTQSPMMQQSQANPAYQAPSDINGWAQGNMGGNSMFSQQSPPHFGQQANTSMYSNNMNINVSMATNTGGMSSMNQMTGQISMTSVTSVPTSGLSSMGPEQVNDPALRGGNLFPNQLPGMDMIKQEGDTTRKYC

The subject of one assay is transactivating tegument protein VP16 (Human herpesvirus 1). In words: VP16 transactivation reporter inhibitors, counter-screen for SRC2 inhibitor project, cell-based, luminescence, single concentration (AID 652007). As to conditions: cell-based VP16 transactivation luciferase reporter, at 8.9 µM, stronger effect = higher value. Background: A counterscreen serves to expose hits that act by an unwanted route or on another target.
Take `COc1ccc(CN=C(Nc2ccccc2)SC2CC(=O)NC2=O)cc1` (stereo not given): the inhibition (as a rule, the change of the read-out against control, counted positive when it falls) was -5.45%.
On to `Cc1cc2nc(Sc3c([N+](=O)[O-])nc(C)n3Cc3ccccc3)[nH]c2cc1C`, for which the inhibition is 5.05%.
With `CC(C)(C)NC(=O)COC(=O)c1snc(C(=O)NC2CCCCC2)c1N`, the inhibition was -7.99%.
On to `CCCC1=Nc2cc(C(=O)NCCCOCC)ccc2Sc2ccccc21`, for which the inhibition is -2.83%.
As to `O=C(CSc1nc(N2CCOCC2)nc(N2CCOCC2)n1)Nc1ccccc1F`, the inhibition is 1.31%.
For `CCOC(=O)C1CCCN(C(=O)c2ccc3c(c2)N(C)C(=O)/C(=C/c2ccccc2Cl)S3)C1` (stereo not given), the inhibition was -1.52%.
On to `O=C1C2CCCN2C(=S)N1C1CCCCC1` (stereo not given), for which the inhibition was 1.86%.
For `O=C(CN1CCN(CC(=O)Nc2ccccc2Cc2ccccc2)CC1)Nc1ccccc1Cl`, the inhibition is 11.3%.
As to `CCc1ccc(C=C2SC(=S)N(CCCC(=O)Nc3ccc(C(=O)O)cc3)C2=O)cc1`, the inhibition was -9.93%.
For the molecule `Cc1ccc(C)c(OCc2ccc(C(=O)Nc3ccc([N+](=O)[O-])cn3)o2)c1`, the inhibition is 8.86%.
Turning to `COC(=O)c1cc(=O)n(-c2ccccc2)c(=Nc2ccccc2)s1`, the inhibition is 8.44%.
On the same count and under the same terms, to `O=C(NC12CC3CC(CC(C3)C1)C2)C1CC(=O)N(c2ccccc2)C1` (stereo not given) belongs 9.52%; to `Cn1cc(CN2CCN(CCO)CC2)c(-c2ccc(Oc3ccccc3)cc2)n1`, -9.32%; to `NCCOc1ccc(C2CCCCC2)cc1`, -53.7%.
Take `O=S(=O)(c1ccc(Cl)cc1)N1CCCC1c1nc(-c2ccc(Cl)cc2)no1` (stereo not given): the inhibition is -5.4%.
For `COc1cc2[nH]c(=O)n(CCCCCC(=O)NCCCN3CCCC3=O)c(=O)c2cc1OC`, the inhibition was 7.78%.
For the molecule `COC(=O)c1ccc(/C=C2/SC(=S)N(CCCC(=O)Nc3ccc(O)cc3)C2=O)cc1`, the inhibition was 15.8%.
Turning to `COc1cc(OC)cc(-c2cc3nc(C)c(CCC(=O)NCc4ccccc4)c(C)n3n2)c1`, the inhibition was 66.8% (active).
In the case of `COc1ccccc1/C=C/C1(C(=O)NC2CCCC2)CC(=O)N1c1ccc(F)cc1` (stereo not given), the inhibition is 19.7%.
As for `CC(C(=O)NC(C)(C)C)N(C(=O)CS(=O)CC(=O)Nc1ccc(F)cc1)c1ccccc1F` (stereo not given), the inhibition was 2.18%.
Same read-out and setting: the same measure for `Nc1nonc1C(=O)NCCNCc1cc(Br)ccc1OCc1ccc(F)cc1`: 1.07%; for `O=[N+]([O-])c1cccc(NC(=S)Nc2nc(-c3ccc(Cl)cc3Cl)cs2)c1`: -15.8%.
For the molecule `CCOc1ccc(-c2cc(CCCC(=O)NCc3ccco3)no2)cc1`, the inhibition was 16.9%.
Still for that read-out and setting: to `CNc1ccccc1C(=O)OC(C)C(=O)Nc1ccc(Cl)cn1` (stereo not given) belongs -10.2%.
As for `Cc1ccc(C2=[N+]([O-])C3(CCCCC3=O)N(O)C2(C)C)cc1` (stereo not given), the inhibition is -5.08%.
On the same count and under the same terms, to `N#Cc1ccc(-c2ccc(OCC(=O)Nc3cccnc3)cc2)cc1` belongs -9.35%; to `COc1ccc(C)cc1Nc1n[n+](-c2ccccc2)c(-c2c(Cl)cccc2Cl)s1`, 19.4%; to `O=S(=O)(O)Sc1ccccc1`, -0.6%.
In the case of `COc1ccc(C(C(=O)NC2CCCC2)n2c(CSCCOc3ccccc3)nc3ccccc32)cc1` (stereo not given), the inhibition was 43.5% (active).
Still for that read-out and setting: to `Cc1ccc(S(=O)(=O)/N=C(\N)c2ccc(F)cc2)cc1` belongs 5.17%.
Take `N#CC1C=Cc2c(ccc3ccccc23)N1C(=O)c1ccccc1` (stereo not given): the inhibition is -39.9%.
`CC(C)(C)C(=O)Nc1nnc(CSCc2ccccc2F)s1`: the inhibition is -20.9%.
Turning to `CCn1nc(NC(=O)C(C)C)c2cc3cccc(C)c3nc21`, the inhibition is 3.87%.
On to `O=C(CCl)N(Cc1ccccc1)c1ccccc1`, for which the inhibition was 26%.
As to `C[C@H]1CN([C@@H](C)CO)S(=O)(=O)c2ccc(Br)cc2O[C@H]1CN(C)Cc1ccccc1F`, the inhibition was 22.8%.
Still for that read-out and setting: the same measure for `O=C(CCCCl)NC(=S)Nc1cc(C(F)(F)F)ccc1N1CCOCC1`: -12.4%; for `COc1ccc(CCNc2oc(Cc3cccc4ccccc34)nc2C#N)cc1OC`: -7.8%.
For the molecule `CCOC(=O)C1=CCN(S(=O)(=O)c2ccccc2C)C1c1ccc(Cl)c(Cl)c1` (stereo not given), the inhibition is -18.3%.
Same read-out and setting: to `Cc1ccc(C2(CCNCc3ccco3)CCOC(C(C)C)C2)cc1` (stereo not given) belongs -11.6%; to `Cc1ccc(S(=O)(=O)C(NC(=O)c2ccccc2)=C(Cl)Cl)cc1`, 14.1%.

The next assay concerns the target Nuclear receptor coactivator 2 (Homo sapiens) (UniProt Q15596). Nature of the assay: SRC2 coactivator transcriptional activity inhibitors, confirmation, cell-based, luminescence, HEK293, triplicate (AID 652008;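 active = mean inhibition above 46.5%, the solvent-only control mean plus 3 SD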;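 note: 0% = DMSO-treated cells and 100% = Gossypol at 36 µM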). As to conditions: HEK293 GAL4-SRC2 luciferase reporter, at 8.9 µM, stronger effect = higher value. (In a reporter assay the amount or activity of a reporter protein is the signal.)
Take `COc1ccc(CN=C(Nc2ccccc2)SC2CC(=O)NC2=O)cc1` (stereo not given): the inhibition is -13.2%.
As for `Cc1cc2nc(Sc3c([N+](=O)[O-])nc(C)n3Cc3ccccc3)[nH]c2cc1C`, the inhibition was 30.7%.
In the case of `CC(C)(C)NC(=O)COC(=O)c1snc(C(=O)NC2CCCCC2)c1N`, the inhibition is 8.82%.
Take `CCCC1=Nc2cc(C(=O)NCCCOCC)ccc2Sc2ccccc21`: the inhibition was 15.5%.
Turning to `O=C(CSc1nc(N2CCOCC2)nc(N2CCOCC2)n1)Nc1ccccc1F`, the inhibition was 14.8%.
Consider `CCOC(=O)C1CCCN(C(=O)c2ccc3c(c2)N(C)C(=O)/C(=C/c2ccccc2Cl)S3)C1` (stereo not given), for which the inhibition is 23.8%.
With `O=C1C2CCCN2C(=S)N1C1CCCCC1` (stereo not given), the inhibition is 3.89%.
As to `O=C(CN1CCN(CC(=O)Nc2ccccc2Cc2ccccc2)CC1)Nc1ccccc1Cl`, the inhibition is 4.85%.
As to `CCc1ccc(C=C2SC(=S)N(CCCC(=O)Nc3ccc(C(=O)O)cc3)C2=O)cc1`, the inhibition was -5.86%.
Take `Cc1ccc(C)c(OCc2ccc(C(=O)Nc3ccc([N+](=O)[O-])cn3)o2)c1`: the inhibition is 35.9%.
Take `COC(=O)c1cc(=O)n(-c2ccccc2)c(=Nc2ccccc2)s1`: the inhibition was 24.4%.
Turning to `O=C(NC12CC3CC(CC(C3)C1)C2)C1CC(=O)N(c2ccccc2)C1` (stereo not given), the inhibition was -0.38%.
On the same count and under the same terms, the same measure for `Cn1cc(CN2CCN(CCO)CC2)c(-c2ccc(Oc3ccccc3)cc2)n1`: 7.36%; for `NCCOc1ccc(C2CCCCC2)cc1`: 23%.
`O=S(=O)(c1ccc(Cl)cc1)N1CCCC1c1nc(-c2ccc(Cl)cc2)no1` (stereo not given): the inhibition is -14.7%.
In the case of `COc1cc2[nH]c(=O)n(CCCCCC(=O)NCCCN3CCCC3=O)c(=O)c2cc1OC`, the inhibition was -9.47%.
As to `COC(=O)c1ccc(/C=C2/SC(=S)N(CCCC(=O)Nc3ccc(O)cc3)C2=O)cc1`, the inhibition was 7.74%.
Take `COc1cc(OC)cc(-c2cc3nc(C)c(CCC(=O)NCc4ccccc4)c(C)n3n2)c1`: the inhibition was 72.1% (active).
The same measure, in the same setting: the same measure for `COc1ccccc1/C=C/C1(C(=O)NC2CCCC2)CC(=O)N1c1ccc(F)cc1` (stereo not given): 49.2% (active).
As to `CC(C(=O)NC(C)(C)C)N(C(=O)CS(=O)CC(=O)Nc1ccc(F)cc1)c1ccccc1F` (stereo not given), the inhibition is -14.3%.
As for `Nc1nonc1C(=O)NCCNCc1cc(Br)ccc1OCc1ccc(F)cc1`, the inhibition was 1.86%.
For the molecule `O=[N+]([O-])c1cccc(NC(=S)Nc2nc(-c3ccc(Cl)cc3Cl)cs2)c1`, the inhibition was 9.75%.
On the same count and under the same terms, the same measure for `CCOc1ccc(-c2cc(CCCC(=O)NCc3ccco3)no2)cc1`: 37.5%.
Turning to `CNc1ccccc1C(=O)OC(C)C(=O)Nc1ccc(Cl)cn1` (stereo not given), the inhibition is 20.9%.
As to `Cc1ccc(C2=[N+]([O-])C3(CCCCC3=O)N(O)C2(C)C)cc1` (stereo not given), the inhibition is -2.69%.
Still for that read-out and setting: the same measure for `N#Cc1ccc(-c2ccc(OCC(=O)Nc3cccnc3)cc2)cc1`: 52.6% (active); for `COc1ccc(C)cc1Nc1n[n+](-c2ccccc2)c(-c2c(Cl)cccc2Cl)s1`: 22.7%; for `O=S(=O)(O)Sc1ccccc1`: 4.75%.
Take `COc1ccc(C(C(=O)NC2CCCC2)n2c(CSCCOc3ccccc3)nc3ccccc32)cc1` (stereo not given): the inhibition is 76.4% (active).
Take `Cc1ccc(S(=O)(=O)/N=C(\N)c2ccc(F)cc2)cc1`: the inhibition was -14.9%.
On to `N#CC1C=Cc2c(ccc3ccccc23)N1C(=O)c1ccccc1` (stereo not given), for which the inhibition was 56.4% (active).
For the molecule `CC(C)(C)C(=O)Nc1nnc(CSCc2ccccc2F)s1`, the inhibition was 9.89%.
Regarding `CCn1nc(NC(=O)C(C)C)c2cc3cccc(C)c3nc21`, the inhibition was 15.9%.
As for `O=C(CCl)N(Cc1ccccc1)c1ccccc1`, the inhibition was 48.6% (active).
`C[C@H]1CN([C@@H](C)CO)S(=O)(=O)c2ccc(Br)cc2O[C@H]1CN(C)Cc1ccccc1F`: the inhibition was 16.8%.
`O=C(CCCCl)NC(=S)Nc1cc(C(F)(F)F)ccc1N1CCOCC1`: the inhibition was -9.88%.
Same read-out and setting: the same measure for `COc1ccc(CCNc2oc(Cc3cccc4ccccc34)nc2C#N)cc1OC`: 7.3%.
On to `CCOC(=O)C1=CCN(S(=O)(=O)c2ccccc2C)C1c1ccc(Cl)c(Cl)c1` (stereo not given), for which the inhibition is -14%.
Regarding `Cc1ccc(C2(CCNCc3ccco3)CCOC(C(C)C)C2)cc1` (stereo not given), the inhibition was -20.8%.
In the case of `Cc1ccc(S(=O)(=O)C(NC(=O)c2ccccc2)=C(Cl)Cl)cc1`, the inhibition was 16.8%.
